From PubChem BioAssay AID2018 (Sanford-Burnham Center for Chemical Genomics, 2009)
In all, about 1,200 compounds went through this assay and about 600 (50%) were called active. The set was probably picked from earlier hits. This is one part of the list. Measured potencies and affinities stand elsewhere. Unmarked numbers belong to inactive results. Cut-off read from the data, not from the text of the source: active = inhibition above about 42%; inactive = the rest.

What follows are molecules tested against SUMO-conjugating enzyme UBC9 (Homo sapiens) (UniProt P63279) (assay: SUMOylation inhibitor hit validation, confirmation, SUMOylation inhibitor project, biochemical, AlphaScreen (AID 2018)). Conditions: AlphaScreen in vitro SUMOylation assay; at 35 µM; stronger effect = higher value.
Chain of SUMO-conjugating enzyme UBC9 (Homo sapiens) (P63279 whole entry, looked up): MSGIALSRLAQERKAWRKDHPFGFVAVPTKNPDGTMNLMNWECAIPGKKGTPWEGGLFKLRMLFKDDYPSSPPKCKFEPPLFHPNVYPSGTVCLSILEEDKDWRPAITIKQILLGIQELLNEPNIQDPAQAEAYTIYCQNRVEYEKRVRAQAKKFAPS

Structure (SMILES) | inhibition
CCCNC(=O)c1c(N)n(Cc2ccc3c(c2)OCO3)c2nc3ccccc3nc12 | 13.5%
CC(C)CCNC(=O)c1c(N)n(CC2CCCO2)c2nc3ccccc3nc12 (stereo not drawn) | -37.9%
CCC(C)NC(=O)c1c(N)n(Cc2ccc3c(c2)OCO3)c2nc3ccccc3nc12 (stereo not drawn) | 11%
c1ccc2c(NC3=NCCS3)cccc2c1 | 19.6%
CC(C)OCCCNC(=O)c1c(N)n(CC2CCCO2)c2nc3ccccc3nc12 (stereo not drawn) | -76.6%
CC(C)CCn1c(N)c(C(=O)NCc2cccs2)c2nc3ccccc3nc21 | 4.2%
Cc1[nH]n(-c2ccccc2)c(=O)c1C(c1ccc([N+](=O)[O-])cc1)c1c(C)[nH]n(-c2ccccc2)c1=O | 102% (active)
Nc1c(C(=O)NCCCc2ccccc2)c2nc3ccccc3nc2n1Cc1cccs1 | -10.2%
COCCNC(=O)c1c(N)n(CCC(C)C)c2nc3ccccc3nc12 | -54.5%
Cc1cc(/C=C2\C(=O)NC(=O)N(Cc3ccccc3)C2=O)c(C)n1-c1ccc(Cl)c(C(=O)O)c1 | 102% (active)
COCCCn1c(N)c(C(=O)OCCOC)c2nc3ccccc3nc21 | 10.5%
COc1cc(Cn2c(N)c(C(=O)NCc3ccco3)c3nc4ccccc4nc32)cc(OC)c1OC | 50.8% (active)
CCCCNC(=O)c1c(N)n(CCCOC)c2nc3ccccc3nc12 | 102% (active)
O=C(O)CCn1cc(C=C2C(=O)NC(=O)NC2=O)c(-c2ccc(Br)cc2)n1 | 1%
Nc1c(C(=O)NC2CCCC2)c2nc3ccccc3nc2n1CC1CCCO1 (stereo not drawn) | 100% (active)
CC(C)[C@H]1C(=O)N2CCC[C@H]2[C@]2(O)O[C@](NC(=O)[C@@H]3C=C4c5cccc6[nH]cc(c56)C[C@H]4N(C)C3)(C(C)C)C(=O)N12 | 54.8% (active)
CC(=O)c1ccc2c(c1)C1C(Cl)C(Sc3ccccc3[N+](=O)[O-])CC1C(c1ccccc1[N+](=O)[O-])N2 (stereo not drawn) | 38.6%
CCCNC(=O)c1c(N)n(CC2CCCO2)c2nc3ccccc3nc12 (stereo not drawn) | -23.2%
CCC(C)NC(=O)c1c(N)n(CCCOC)c2nc3ccccc3nc12 (stereo not drawn) | 74% (active)
COCCCn1c(N)c(C(=O)NCCC(C)C)c2nc3ccccc3nc21 | -40.9%
CCCCn1c(N)c(C(=O)NCc2cccs2)c2nc3ccccc3nc21 | 51.4% (active)
O=C(O)CC1OCC=C2CN3CCC45C6=CC(=O)C(=O)C([N+](=O)[O-])=C6NC4C1C2CC35 (stereo not drawn) | 102% (active)
CCCCn1c(N)c(C(=O)OCC2CCCO2)c2nc3ccccc3nc21 (stereo not drawn) | 25.4%
